Source: PubChem BioAssay (Pan Lab, Icahn School of Medicine at Mount Sinai)
ROC1-CUL1 inh: human ROC1-CUL1 E3 ligase inhibition. inhibition, % at 10 µM. AID 1347404. in vitro K48 di-Ub FRET, acceptor:donor ratio, 45 min. 0.6% of 140,000 active; in the data active = inhibition above about 25%
Target sequence (P62877 whole entry, looked up): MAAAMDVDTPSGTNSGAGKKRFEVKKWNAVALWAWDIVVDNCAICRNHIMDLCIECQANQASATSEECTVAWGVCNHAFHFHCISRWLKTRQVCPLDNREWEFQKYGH
Target sequence (Q13616 whole entry, looked up): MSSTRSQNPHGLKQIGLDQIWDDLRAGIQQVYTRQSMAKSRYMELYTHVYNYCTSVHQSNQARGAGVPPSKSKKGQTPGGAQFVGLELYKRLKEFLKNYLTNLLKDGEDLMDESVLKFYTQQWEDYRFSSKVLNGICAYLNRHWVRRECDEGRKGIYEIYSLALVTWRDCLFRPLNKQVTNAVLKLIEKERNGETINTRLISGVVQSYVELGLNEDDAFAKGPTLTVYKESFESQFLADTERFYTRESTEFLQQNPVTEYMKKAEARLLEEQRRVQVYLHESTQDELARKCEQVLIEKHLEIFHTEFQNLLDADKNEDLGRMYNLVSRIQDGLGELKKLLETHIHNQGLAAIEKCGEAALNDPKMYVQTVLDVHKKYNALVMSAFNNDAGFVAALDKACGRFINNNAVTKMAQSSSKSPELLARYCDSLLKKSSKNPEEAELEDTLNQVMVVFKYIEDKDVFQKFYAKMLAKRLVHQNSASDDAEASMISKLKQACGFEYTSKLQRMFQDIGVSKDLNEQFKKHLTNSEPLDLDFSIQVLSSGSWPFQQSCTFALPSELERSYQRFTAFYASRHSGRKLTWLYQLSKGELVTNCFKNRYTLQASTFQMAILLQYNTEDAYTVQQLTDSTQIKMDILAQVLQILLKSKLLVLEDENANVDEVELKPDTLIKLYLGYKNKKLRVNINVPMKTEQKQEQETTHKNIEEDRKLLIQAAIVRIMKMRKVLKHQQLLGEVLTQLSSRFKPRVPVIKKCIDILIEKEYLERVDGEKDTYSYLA
Starred values were filed as active, the others as inactive. This excerpt belongs to a sample that is enriched for hits.

SMILES	ROC1-CUL1 inh
COc1ccc(Br)cc1CNc1ccc2[nH]c(=O)[nH]c2c1	0.7
O=C1NC(=O)C(=Cc2cc(O)c(O)c(Br)c2)C(=O)N1	49.3*
CCOC(=O)c1cccc(NC(=O)Cc2cccs2)c1	4.2
COc1ccccc1C1C2=C(N=c3s/c(=C\c4ccccc4O)c(=O)n31)c1ccccc1CC2 (configuration not stated)	-6.9
COc1cc(/C=C2\C(=O)NN(c3ccccc3)C2=O)cc(Cl)c1OCc1ccc(Cl)c(Cl)c1	56.8*
COc1cc(/C=c2/sc3n(c2=O)C(c2ccccc2Cl)C2=C(N=3)c3ccccc3CC2)ccc1OCc1ccc2c(c1)OCO2 (configuration not stated)	-1.2
Cc1ccccc1/C=C1/SC(=Nc2ccccc2)NC1=O	3.7
CC1=NOC(=O)/C1=C/c1cccn1C	2.5
O=C(Nc1sc2c(c1C(=O)Nc1ccccc1)CCC2)c1ccccc1	6.8
CCN=C1CC=CC=C(C(=O)/C=C/c2ccccc2OC)C1=O	86.5*
O=C1N(c2ccc(Br)cc2)C2CS(=O)(=O)CC2N1c1cccc(Cl)c1 (configuration not stated)	4.9
CCOc1ccc(CCN2C(=O)NC(=O)C3C2=NC(c2ccc(OC)cc2)=NC3(C(F)(F)F)C(F)(F)F)cc1OCC (configuration not stated)	-1.0
O=C1NC(=Nc2ccc(Br)cc2)S/C1=C\c1ccccc1O	11.2
O=C(/C=N/O)c1ccc(Cl)cc1Cl	2.9
CC(=O)Oc1cccc(/C=C2/C(=O)NN(c3ccc(C)c(C)c3)C2=O)c1	1.6
Cc1ccc2nc(/C(C#N)=C/c3ccccc3Cl)[nH]c2c1	-1.3
CCOC(=O)C1(Cc2ccc(F)cc2)CCCN(C(=O)CNC(C)=O)C1 (configuration not stated)	4.5
COc1ccc(C(=O)N2CCCCCC2=O)cc1	0.7
Cc1ccccc1/C=C/C(=O)C1C=C(Br)C=CC(=O)C1=O (configuration not stated)	-1.5
CC(/C=C1\SC(=S)N(NC(=O)c2cccc(O)c2)C1=O)=C\c1ccccc1	-4.6
CCCOc1ccccc1/C=C1/C(=O)NN(c2ccc(I)cc2)C1=O	10.3
O=C(O)c1cc(-c2ccc(CC3=NC(=O)N(Cc4ccccc4)C3=O)o2)ccc1Cl	57.7*
N#CC1=c2s/c(=C/c3cccc(C(F)(F)F)c3)c(=O)n2C(=N)C(C#N)C1c1cccc(C(F)(F)F)c1 (configuration not stated)	-1.9
COc1ccc(Br)cc1CNc1ccc(O)cc1	41.1*
CCc1ccc(/C=C2\C(=O)NN(c3ccc(C)cc3)C2=O)cc1	45.3*
SMILES	ROC1-CUL1 inh
Cc1ccc(OC(=O)c2ccc([N+](=O)[O-])o2)c(-n2nc3ccccc3n2)c1	-1.5
Cc1cc(C)nc(SCc2nnc(SCC(=O)NNC(=O)Cc3ccccc3)n2-c2ccccc2)n1	9.7
COC(Cc1ccccc1OC(C)C)C(=O)c1ccccc1 (configuration not stated)	-1.9
O=C(Nc1cc(Cl)ncn1)NC1(C(F)(F)F)Oc2ccccc2O1	0.6
CC(C)c1nc2cc(C(=O)NCCn3ccnc3)ccc2o1	-3.7
COCCn1ccc(-c2cccc(-c3cccnc3)c2)n1	7.0
O=C(O)c1ccc(N2N=C(c3ccccc3)/C(=C/c3ccccc3)C2=O)cc1	7.0
CCOc1cc(C)ccc1S(=O)(=O)N1CCN(c2ccccc2C)CC1	-8.4
CC1=NN(c2ccccc2)C(=O)/C1=C/c1ccccc1OCc1ccccc1C	3.0
Cc1ccc(CNCCCN2CCOCC2)cc1	1.2
COc1ccc(C2C3=C(N=c4s/c(=C/c5ccc(C(=O)O)cc5)c(=O)n42)c2ccccc2CC3)cc1 (configuration not stated)	75.7*
COC(=O)c1cccc(-n2c(C)cc(/C=C3\SC(=O)N(Cc4ccc(F)cc4)C3=O)c2C)c1	-1.6
COCCN1C(=O)/C(=C/c2ccc(-c3ccc(C(=O)O)c(Cl)c3)o2)SC1=Nc1ccccc1	1.9
Cc1ccsc1CNc1cccc(C(=O)NCc2cc(=O)[nH]cn2)c1	-5.5
COCCCN1C(=O)CC(CC(=O)N(C)Cc2ccc(F)cc2)(c2ccccc2Cl)C1=O (configuration not stated)	12.7
Cc1ccc(/C=C2/C(=N)N3N=C(c4ccc(C)cc4)SC3=NC2=O)cc1	5.7
O=C(O)c1ccc(-c2ccc(/C=N/Nc3nc(Nc4ccccc4)nc(N4CCOCC4)n3)o2)cc1	14.8
Cc1ccc(S(=O)(=O)CC(CN2CCC(C)CC2)N2CCC(C)CC2)cc1 (configuration not stated)	-2.4
O=C1C=CC(Br)=CC(C(=O)/C=C/c2ccc(F)cc2)C1=O (configuration not stated)	11.3
CCCN(CCC)S(=O)(=O)c1ccc(NS(=O)(=O)c2ccc(Br)cc2)cc1	-2.5
CCCCC(=Nc1ccccc1C)C1C(=O)CC(c2ccccc2)CC1=O (configuration not stated)	7.1
Oc1ccc(NCc2cc(Cl)ccc2OCc2ccccc2F)cc1	29.6*
COC(=O)c1ccc(Cl)c(NC(=O)c2ccccc2OC)c1	-2.8
O=C(O)COc1ccc(Br)cc1/C=C1\SC(=O)N(c2cccc(Cl)c2)C1=O	50.9*
CCOc1cc(C=C2C(=O)NC(=S)NC2=O)cc(Cl)c1OCc1ccc(C(=O)O)cc1	50.4*
